Calls of active or inactive are those of the source. The calls were made as follows: active = hit-call score of the fitted dose curve at least 0.9, where 1 is the maximum; inactive = score below 0.9.
These compounds were tested on Cytochrome P450 3A7 (Homo sapiens) (UniProt P24462) (assay: LTEA_HepaRG_CYP3A7: Life Technologies and Expression Analysis (LTEA) Assay for CYP3A7 using HepaRG (AID 2283492)). Conditions: mRNA level, 48 h; actives raise or lower the signal.
Method: LTEA_HepaRG is a cell based, multiplexed-readout assay that uses HepaRG, a human liver cell line, with measurements taken at 48 hours after chemical dosing on a 96-well plate.LTEA_HepaRG_CYP3A7 is one of 102 assay component(s) measured in the LTEA HepaRG cell culture assay. It is a marker of NR mediated metabolism/Undifferentiated hepatocyte.Data from the assay component LTEA_HepaRG_CYP3A7 was analyzed into 1 endpoint. This assay endpoint, LTEA_HepaRG_CYP3A7, was analyzed with bidirectional fitting relative to DMSO as the negative control and baseline of activity. Using a type of inducible reporter, measures of mRNA induction for gain or loss-of-signal activity can be used to understand regulation of transcription factor activity. To generalize the intended target to other relatable targets, this assay endpoint is annotated to the cyp intended target family, where the subfamily is xenobiotic metabolism.
A total of 1060 chemcials from the ToxCast library were tested in eight-point concentration-response experiments. Cell culture and cytotoxicity assays were conducted at Thermo Fisher Scientific's Custom Services facility (Madison, WI). A single lot of human HepaRG cells (Thermo Fisher Scientific, Frederick, MD) was used for the cell culture experiments. 96-well format collagen type I coated plates of human HepaRG cells were prepared using established methods. Briefly, cryopreserved HepaRG cells were thawed, plated at a density of approximately 100,000 cells/well in HepaRG Thaw, Plate, and General Purpose media (HPRG770, Thermo Fisher Scientific), and incubated for 48 hours. 0.5% DMSO was selected as vehicle control to balance the requisite need of DMSO in HepaRG cultures to maintain differentiation (for example, baseline metabolism, proportions of hepatocytes vs. cholangiocytes), while enabling further hepatic receptor pathway activation (for example, PXR and CAR) in response to chemical exposure. 48 hours after plating, the culture medium was replaced with HepaRG Serum-Free Incudtion Media. Cells were exposed to each test chemical in duplicate and maintained in CO2 incubators for another 48 hours. Chemical plates were thawed to room temperature and 200x concentrations of treatment groups were prepared. 8-point conentration-reponse curves were made with the highest exposure at 100 uM, followed by half-log dilutions, all in 0.5% DMSO. Each test plate contained variouse controls, induction positive controls (1mM phenobarbital), cytotoxicity positive controls ([…] aflatoxin B1), vehicle controls (0.5% DMSO), and total lysis controls (0.5% DMSO). Cell morphology images were taken using an Essen IncuCyte FLR automated microscope, with six 96-well plates imaged in about 24 minutes. Images were captured and exported and JPEG files. Spent culture media was transfered to black-well plates for the LDH assay, and remaining media was sorted at -80 C for later use. Cells were treated with RLT buffer and frozen until shipped for gene expression analysis. Total RNA was isolated from the cell suspension in 75 uL of Buffer RLT (Qiagen, Germantown, MD 20874) by Quintiles/Expression Analysis (Durham, NC) using a custom isolation procedure. Total RNA from each plate well was transferred to a preamplification plate. Fluidigm's 96.96 Dynamic ArrayTM (Fluidigm, Amsterdam, the Netherlands) technology was used for gene expression analyses by quantitative reverse transcription polymerase chain reaction (qRT-PCR, performed by Quintiles/Expression Analysis, Durham, NC)89. Standard TaqManTM Assays (Applied Biosystems/ThermoFisher Scientific, Foster City, CA) were used to assess the expression of 93 genes selected based on their selectivity and sensitivity to important hepatic receptors known to be modulated by environmental chemicals; importance in human hepatocyte functionality; and hepatotoxicity. […]

Sequence of Cytochrome P450 3A7 (Homo sapiens) (P24462 whole entry, looked up): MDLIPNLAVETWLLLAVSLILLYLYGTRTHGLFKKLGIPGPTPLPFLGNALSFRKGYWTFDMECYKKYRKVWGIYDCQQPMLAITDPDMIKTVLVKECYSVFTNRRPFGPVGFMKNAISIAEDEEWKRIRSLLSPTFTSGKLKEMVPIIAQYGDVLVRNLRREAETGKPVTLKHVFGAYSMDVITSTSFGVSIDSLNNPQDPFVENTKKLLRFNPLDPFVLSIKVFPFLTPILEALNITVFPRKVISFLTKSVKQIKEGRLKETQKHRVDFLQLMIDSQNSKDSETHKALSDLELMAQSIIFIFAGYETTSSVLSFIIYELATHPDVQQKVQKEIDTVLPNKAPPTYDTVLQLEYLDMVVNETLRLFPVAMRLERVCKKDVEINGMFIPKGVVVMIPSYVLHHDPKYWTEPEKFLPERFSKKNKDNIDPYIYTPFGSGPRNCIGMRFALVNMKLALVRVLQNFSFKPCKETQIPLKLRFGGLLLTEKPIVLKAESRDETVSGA

Compound	outcome	AC50
O=C(N[C@@H](c1ccccc1)[C@@H]1CCCCN1)c1cccc(C(F)(F)F)c1Cl	inactive	
COC(=O)CCCC(=O)OC	inactive	
O=C(Oc1ccccc1)c1cccc(C(=O)Oc2ccccc2)c1	inactive	
O=C1c2c(O)cccc2Cc2cccc(O)c21	inactive	
CCN(CC)CCOc1ccc(C(=C(Cl)c2ccccc2)c2ccccc2)cc1	inactive	
CCCCCCC(C=O)=Cc1ccccc1	inactive	
Cc1ccc(C(C)(C)C)c(O)c1	inactive	
C=CCc1ccc(OC)c(OC)c1	inactive	
CC1=C(C)S(=O)(=O)CCS1(=O)=O		72 µM (active)
CC(COCC(C)OC(=O)c1ccccc1)OC(=O)c1ccccc1 (stereo not given)	inactive	
Cc1cc(Cc2ccc(N)c(C)c2)ccc1N		10.8 µM (active)
C=CCCCCCCCCCCCC	inactive	
CC(C)(O)c1ccc(CNC(=O)c2cccnc2Oc2ccc(F)cc2)cc1		9.92 µM (active)
C#CC(O)C(CC)CCCC (stereo not given)	inactive	
OCC(O)CO	inactive	
CC(C)COC(=O)CCCCC(=O)OCC(C)C	inactive	
NC(=Nc1ccccc1)Nc1ccccc1	inactive	
CO[C@@H]1COCC[C@@H]1N[C@@H]1CC[C@@](C(=O)N2CCc3ncc(C(F)(F)F)cc3C2)(C(C)C)C1	inactive	
O=C(O)CN(CC(=O)O)CC(=O)O	inactive	
CCCCCCCCCCCCCCCCO	inactive	

Compound	outcome	AC50
Cc1cn([C@H]2C=C[C@@H](CO)O2)c(=O)[nH]c1=O	inactive	
C/C=C/c1ccc(OC)cc1	inactive	
C/C=C/C=C/C(=O)O	inactive	
O=C(O)c1cccnc1	inactive	
CCCCCCCCCCCCCCOS(=O)(=O)O	inactive	
COC(=O)CCC(=O)OC	inactive	
O=Cc1ccccc1C=O	inactive	
CCCC[C@H]1CN(CC2CCOCC2)C(=O)OC12CCN(C1(C)CCN(C(=O)c3c(C)ncnc3C)CC1)CC2	inactive	
NC1CCCCC1	inactive	
CC(=O)S[C@H](C(=O)N[C@H]1Cc2ccccc2[C@H]2CCC[C@@H](C(=O)O)N2C1=O)C(C)C	inactive	
OCC(CO)n1cnc(-c2ccc(F)cc2)c1-c1ccnc(Oc2ccccc2)n1		7.88 µM (active)
c1ccc2occc2c1	inactive	
CCCCCCC(CCCCCCCCCCC(=O)OCC(COC(C)=O)OC(C)=O)OC(C)=O (stereo not given)	inactive	
Cc1cc(SC2=C(O)C[C@@](CCc3ccc(N)cc3)(C(C)C)OC2=O)c(C(C)(C)C)cc1CO		0.151 µM (active)
CSc1ccc(Oc2ccc(S(N)(=O)=O)cc2CN(C)C)cc1C	inactive	
NC=O	inactive	
CC(N)=O	inactive	
O=C1CCCCC1	inactive	
CC(=O)O[C@]1(C(C)=O)CC[C@H]2[C@@H]3C=C(Cl)C4=CC(=O)[C@@H]5C[C@@H]5[C@]4(C)[C@H]3CC[C@@]21C	inactive	
CCCCC(CC)COP(=O)(OCC(CC)CCCC)OCC(CC)CCCC (stereo not given)		5.61 µM (active)

Reference: PubChem BioAssay (EPA / NIEHS)
